In PubChem BioAssay AID588511 (Johns Hopkins Ion Channel Center, 2011):
Hit rate of the full screen: of about 310,000 compounds, about 3,600 (1.2%) were called active.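 How the source made its calls: active means ratio plate-corrected score three or more library SD toward inhibition, starting fluorescence score within five deviations; inactive means the rest.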 The entries come from a sample that favours actives as a whole.

target: Anoctamin-1 (Mus musculus) (UniProt Q8BHY3); assay: blockers of mouse ANO1 Ca-activated Cl channel – cell-based, HTS, primary screen (AID 588511); details: HEK293 TMEM16A/YFP iodide influx fluorescence, ionomycin; at 10 µM;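 on normalized B-score (activity score, 25-100; higher = stronger inhibition): score derived from kinetic fluorescence span divided by baseline fluorescence per well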
Sequence (Q8BHY3 whole entry, looked up): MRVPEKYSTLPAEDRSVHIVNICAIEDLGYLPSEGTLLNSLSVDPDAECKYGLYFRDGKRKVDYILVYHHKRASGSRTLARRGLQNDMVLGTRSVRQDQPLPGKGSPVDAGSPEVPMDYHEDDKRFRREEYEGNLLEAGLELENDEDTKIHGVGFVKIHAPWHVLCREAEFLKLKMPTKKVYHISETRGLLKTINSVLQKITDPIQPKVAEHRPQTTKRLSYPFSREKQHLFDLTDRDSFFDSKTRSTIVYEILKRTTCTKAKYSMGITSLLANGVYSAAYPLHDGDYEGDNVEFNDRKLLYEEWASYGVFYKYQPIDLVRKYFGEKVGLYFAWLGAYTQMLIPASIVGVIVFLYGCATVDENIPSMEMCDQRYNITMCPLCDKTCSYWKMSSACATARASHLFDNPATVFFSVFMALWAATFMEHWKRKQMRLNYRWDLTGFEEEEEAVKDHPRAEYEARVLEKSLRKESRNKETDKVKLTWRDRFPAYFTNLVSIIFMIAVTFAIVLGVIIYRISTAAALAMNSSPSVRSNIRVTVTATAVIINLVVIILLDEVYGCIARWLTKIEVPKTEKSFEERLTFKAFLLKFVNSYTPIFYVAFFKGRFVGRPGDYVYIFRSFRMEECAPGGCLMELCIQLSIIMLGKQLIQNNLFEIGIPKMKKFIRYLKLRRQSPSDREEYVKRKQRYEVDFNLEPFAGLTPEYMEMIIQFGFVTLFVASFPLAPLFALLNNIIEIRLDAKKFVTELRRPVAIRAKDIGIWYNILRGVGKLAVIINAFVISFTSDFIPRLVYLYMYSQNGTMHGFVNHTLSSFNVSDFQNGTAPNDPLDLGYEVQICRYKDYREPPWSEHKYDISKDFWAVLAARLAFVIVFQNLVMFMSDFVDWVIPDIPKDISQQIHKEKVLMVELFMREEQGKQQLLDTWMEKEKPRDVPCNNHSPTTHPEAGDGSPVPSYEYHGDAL

SMILES	normalized B-score (activity score, 25-100; higher = stronger inhibition)
CCOC(=O)C1CN(C)CCC1=O (stereo not given)	inactive
COc1ccc(-n2c(-c3ccccc3)nc3ccccc3c2=O)cc1	inactive
COc1ccccc1NC(=O)N1C[C@@H]2C[C@@H](C1)c1cccc(=O)n1C2	inactive
CCCCCn1c(=O)c(C(=O)NCc2ccccc2)c(O)c2ccccc21	inactive
CCN(CC)P(=O)(Oc1cccc(C)c1)N(CC)CC	inactive
Cc1ccc(P(=S)(c2ccc(C)o2)N2CCOCC2)o1	inactive
CCCCCn1c(=O)c(C(=O)NCc2ccccn2)c(O)c2ccccc21	25 (active)
O=c1[nH]c(=O)n(-c2ccccc2)c(O)c1C=NC12CN3CN(CN(C3)C1)C2	inactive
O=[N+]([O-])c1ccc(C2C3C(c4ccccc4)=NC4(CCCCC4)N32)cc1 (stereo not given)	inactive
c1ccc(CCNC2CCCCCC2)cc1	inactive
CCN(CC)C(=O)c1ccc(NC(=O)c2cc(-n3cnnc3)ccc2Cl)cc1	100 (active)
CC1(C)C(c2ccccc2)=NC(c2cccnc2)=[N+]1[O-]	inactive
CCN(CC)C(=O)c1ccc(NC(=O)c2sccc2-c2ccccc2)cc1	inactive
CN(C)S(=O)(=O)c1cc(C(=O)N2CCC(C(=O)O)(c3ccccc3)CC2)ccc1Cl	inactive
CCOc1cccc(=NC2CCCCC2)c2c(C)[nH]c(C)c12	25 (active)
Nc1ccc(C(=O)N/N=C2/CN3CCC2CC3)cc1	inactive
COc1ccc(-c2nn(CCC#N)cc2C(=O)Nc2ccc(C(C)=O)cc2)cc1	inactive
O=C(Cn1c(=O)n(CC2CS2)c2ccccc21)N1CCCCC1 (stereo not given)	inactive
CCCCn1c(=O)c(C(=O)Nc2ccccc2Cl)c(O)c2ccccc21	inactive
CCCCCCCCCCCCn1ccc(=N)cc1	25 (active)
